Inhibition data for five molecules are collected here from PubChem BioAssay AID492993 (Johns Hopkins Ion Channel Center, 2010).

The structures appear in SMILES notation. The campaign covered roughly 4,900 compounds. About 200 (4.1%) were called active.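 Rule for the calls: active = thallium signal drop more than 5 SD beyond the mean of the no-compound control wells, seen in both duplicate plates; inactive = the rest.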 The sample as a whole holds a higher share of actives than the screen did.

Sequence of Inward rectifier potassium channel 2 (Mus musculus) (P35561 whole entry, looked up): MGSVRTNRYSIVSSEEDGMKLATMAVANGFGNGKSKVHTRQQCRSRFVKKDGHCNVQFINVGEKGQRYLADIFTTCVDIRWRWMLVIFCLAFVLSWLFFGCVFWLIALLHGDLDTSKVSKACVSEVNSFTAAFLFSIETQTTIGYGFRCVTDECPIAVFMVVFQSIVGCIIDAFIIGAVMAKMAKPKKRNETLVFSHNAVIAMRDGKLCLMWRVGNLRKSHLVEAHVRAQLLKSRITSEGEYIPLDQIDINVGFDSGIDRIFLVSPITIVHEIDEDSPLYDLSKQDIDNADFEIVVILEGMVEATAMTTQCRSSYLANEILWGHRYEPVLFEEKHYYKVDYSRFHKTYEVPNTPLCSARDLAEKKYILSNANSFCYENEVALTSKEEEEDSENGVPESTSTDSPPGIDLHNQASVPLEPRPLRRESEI

This assay has as its target Inward rectifier potassium channel 2 (Mus musculus) (UniProt P35561). In words: off-target Kir2.1 potassium flux block – cell-based, HEK293, thallium flux, selectivity assay for KCNK9 modulator project, confirmation (AID 492993).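 For Inhibition: signal is fluorescence rise after thallium addition divided by baseline fluorescence; plate controls were assay buffer only for no effect and full block by chlorpromazine control for full effect.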 As to conditions: Kir2.1 cells, FluxOR thallium flux fluorescence, at 10 µM; stronger effect = higher value.
By inhibition is commonly meant the change of the read-out against control, counted positive when it falls. On to `CCCCCCCCCCCCn1ccc(=N)cc1`, for which the inhibition is 75% (active).

On to `CC(C)(C)c1ccc(OC(=O)N2CCCCC2)cc1`, for which the inhibition result is “inactive”.

Consider `CCCCCCN=C(CC)c1c(O)n(CCCC)c(=O)[nH]c1=O`, for which the inhibition entry is “inactive”.

In the case of `CC(C)(C)c1ccc(CN2C(=O)CN=C(c3ccccc3)c3ccccc32)cc1`, the inhibition entry is “inactive”.

As for `CCOC(=O)C1SC2(C(F)(F)C(F)F)CC1(O)c1c(c(OC)c3occc3c1OC)O2` (stereo not given), the inhibition result was “inactive”.
